Bioassay records (PubChem BioAssay)
12-LOX inh = inhibitors of human 12S-lipoxygenase ALOX12. purified 12hLO, xylenol orange hydroperoxide absorbance. Potency, µM (titrated, usually from 108 µM), for inactives: top-dose activity change, negative = inhibition, actives largely listed as inhibitors. P18054. actives 1.1% (n = 580,000); note: % is set by controls: 0 for no effect and ±100 for the full control effect
Target sequence (P18054 whole entry, looked up): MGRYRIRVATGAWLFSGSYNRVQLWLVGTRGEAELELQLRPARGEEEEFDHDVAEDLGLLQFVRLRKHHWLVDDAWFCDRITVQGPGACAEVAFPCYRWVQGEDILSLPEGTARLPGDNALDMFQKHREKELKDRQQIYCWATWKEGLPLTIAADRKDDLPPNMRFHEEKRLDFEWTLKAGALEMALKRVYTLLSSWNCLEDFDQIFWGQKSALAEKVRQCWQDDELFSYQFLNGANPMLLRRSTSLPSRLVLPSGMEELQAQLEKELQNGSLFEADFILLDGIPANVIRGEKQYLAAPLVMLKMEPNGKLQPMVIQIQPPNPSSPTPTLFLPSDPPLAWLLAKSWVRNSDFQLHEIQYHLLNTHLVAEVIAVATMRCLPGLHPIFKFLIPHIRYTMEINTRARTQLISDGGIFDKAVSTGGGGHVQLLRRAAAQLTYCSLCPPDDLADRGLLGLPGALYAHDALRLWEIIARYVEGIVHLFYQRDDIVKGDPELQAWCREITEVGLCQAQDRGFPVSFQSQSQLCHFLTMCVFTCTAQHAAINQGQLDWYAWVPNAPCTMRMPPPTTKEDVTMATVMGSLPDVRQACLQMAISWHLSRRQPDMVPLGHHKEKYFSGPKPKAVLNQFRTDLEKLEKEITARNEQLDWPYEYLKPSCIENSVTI
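Hydroperoxide product was detected by ferrous iron/xylenol orange as the 573 to 405 nm absorbance ratio. Arachidonic acid at 40 uM (final) was turned over for 30 min at room temperature by 150 nM human 12hLO, pH 7.0 Hepes buffer, after 15 min compound preincubation.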
KB-3-1 cytotox = KB-3-1 parental cell cytotoxicity; actives 1.4% (n = 400,000); KB-3-1 viability, CellTiter-Glo ATP luminescence, 72 h; Potency, µM (top dose mostly 46.1 µM), most hits filed as cytotoxic; AID 1347075; note: % is set by controls: 0 for no effect and ±100 for the full control effect; nearly all actives have a fitted effect of over 60% in size
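Multi-concentration cytotoxicity screen in KB-3-1 cells grown in DMEM lacking phenol red with 10% FBS. After 72 h at 37 °C with compound, ATP-dependent luminescence was recorded.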
KB-V1 MDR tox = KB-V1 MDR subline cytotoxicity; Potency, µM (highest dose often 46.1 µM), most hits filed as cytotoxic; KB-V1 MDR cells viability, CellTiter-Glo, 72 h; actives 3.4% (n = 400,000); AID 1347076; note: % is set by controls: 0 for no effect and ±100 for the full control effect; nearly all actives have a fitted effect of over 60% in size
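KB-V1, DMEM (no phenol red) + 10% FBS; cpd pin-transferred, titration series; 72 h, 37 degrees C; CellTiter-Glo, luminescence. Data normalized, curve-fit.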
PINK1 expr mod = modulators of PINK1 expression. AID 624263. PINK1 immunofluorescence, high-content cytometry, 24 h. actives 0.2% (n = 410,000). Potency, µM (highest dose often 76.6 µM), without a hit: at the top dose activation (PINK1 increase), actives largely listed as activators; active = well fitted activation curve with a large enough effect; inconclusive = small, poorly fitted or top-dose-only effect; cell line not stated here; note: % of control where 0% means no effect; nearly all actives have a fitted effect of over 65% in size
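PINK1 protein, normally rapidly degraded, was detected by immunofluorescence after 24 hour compound treatment of a stable cell line. Titration data (5 concentrations) came from laser-scanning cytometry, with CCCP-treated wells as controls.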
MCF10A rereplic = inducers of DNA re-replication in MCF 10A breast cells | actives 2.9% (n = 350,000) | MCF 10A DNA re-replication, Hoechst nuclear intensity, 48 h | AID 624296 | Potency, µM (top dose mostly 46.1 µM), for the others: top-dose activity, positive = re-replication, actives largely listed as activators; note: % of control where 0% means no effect; nearly all actives have a fitted effect of over 50% in size
SW480 rereplic = DNA re-replication induction in SW480 cells; Potency, µM (series often up to 46.1 µM), without a hit: at the highest dose re-replication activation, hits mostly activators; actives 1.8% (n = 340,000); SW480 DNA re-replication, Hoechst DNA content imaging, 48 h; note: % of control where 0% means no effect; nearly all actives have a fitted effect of over 55% in size
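Image-based read-out: total Hoechst fluorescence of nuclei (405 nm excitation, 500-530 nm emission), with hits raising the fraction of high-intensity nuclei. SW480 colon cells incubated 48 hr with compounds at 37 C.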
Active calls of the source: *; i = inactive; ? = inconclusive; . = not tested or not shown; ! = not active in a repeat; [ ] = another dose, or the depositor's remark. An excerpt weighted towards active compounds, which were near 5.8% of everything screened. Unless noted, calls come from the whole dose curve; as a rule, active = well fitted curve in the direction sought with a large enough effect; inconclusive = small, poorly fitted or top-dose-only effect, or another doubt; inactive = no such curve, though single readings can be large; an effect the other way counts as inactive or inconclusive. Potency is the fitted concentration of half-maximal effect.

SMILES	12-LOX inh	KB-3-1 cytotox	KB-V1 MDR tox	PINK1 expr mod	MCF10A rereplic	SW480 rereplic
Cc1ccc(-c2nnc(C3CN(C(=O)c4ccccc4C)CC34CCOCC4)o2)cc1 (stereo unspecified)	39%	.	.	.	.	.
CC(=O)c1cc(-c2ccccc2)n(CC(=O)Nc2ccc(C)c(C)c2)c1C	-7%	i	i	5%	23µM*	4%
CCOc1ccc(/C=C(\C#N)C(=O)NCC2CCCO2)cc1OCC (stereo unspecified)	?	i	i	1%	-1%	-6%
CN(C)S(=O)(=O)c1ccc2nnn(OCC(=O)NC3CCS(=O)(=O)C3)c2c1 (stereo unspecified)	4%	i	i	0%	-1%	-20%
CCOc1c(Br)cc(C(=O)Nc2ncccc2C)cc1OC	12%	.	.	.	.	.
CCS(=O)(=O)c1ccc(C=NNc2nc3ccccc3o2)cc1	-5%	i	18µM*	0%	2%	-3%
O=C(NCCSCc1cccs1)C1CC1	-24%	.	.	.	.	.
CC(Oc1ccc(Cl)cc1)C(=O)N1CCN(C(=O)c2ccco2)CC1 (stereo unspecified)	-1%	i	21µM*	-3%	-5%	-10%
CC1=NS(=O)(=O)N(Cc2ccccc2)C=C1C(=O)OCc1noc(-c2ccc(C)c(C)c2)n1	13%	.	.	.	.	.
Clc1cccc(C[n+]2cc(-c3ccccc3)n3c2CCC3)c1	7%	9.2µM*	i	2%	17%	-33%
CCOC(=O)C1=C(c2ccccc2)NC(SC)=C(C#N)C1c1cccnc1 (stereo unspecified)	-7%	i	i	-3%	21%	?
Cc1ccc(-n2nc(C)c3c(C(=O)NC4CCN(Cc5ccccc5)CC4)cc(C)nc32)cc1	7.1µM*	.	.	.	.	.
COc1ccccc1N=CC=C1OC(C)(C)C(C)(C)O1	?	i	i	3%	21µM*	?
Brc1ccc(-c2noc(Cc3ccccc3)n2)cc1	-2%	.	.	.	.	.
Cc1ccc(N(CN2CCCC2=O)C(=O)c2ccc(C)c(C)c2)cc1	-5%	i	8.2µM*	-3%	5%	-8%
COc1ccc2c(c1)CC/C(=C/c1ccncc1)C2=O	.	?	?	-1%	?	?
CCCCNc1c(-c2cccc(-c3ccc(OC)cc3)c2)nc2ccc(C)cn12	-20%	?	?	-2%	4.1µM*	?
Cc1noc(C)c1CSCC(=O)Nc1ccc(S(C)(=O)=O)cc1	259%	i	?	0%	-3%	1%
Cc1ccc(N(CC(O)CON=C2c3ccccc3-c3ccccc32)S(C)(=O)=O)cc1 (stereo unspecified)	9%	i	23µM*	.	5%	14%
COc1cc(C(C)=O)ccc1Oc1ncnc2c1cnn2-c1ccccc1	-2%	i	15µM*	11%	9%	-4%
COCCN(CCOC)Cc1cc(=O)oc2cc(OC)ccc12	?	i	i	0%	.	.
COc1ccc(NC(=O)CC(C)n2cccn2)cc1Cl (stereo unspecified)	5%	.	.	.	.	.
C(C#CCCCCCCCCC[n+]1ccccc1)#CCCCCCCCCC[n+]1ccccc1	.	3.7µM*!	i	?	?	?
Cc1ccc(S(=O)(=O)N2CCN(C(=O)CSC3CCCC3)CC2)c(C)c1	?	i	4.1µM*	-3%	16%	5%
CN(CCCNC(=O)c1cc2c(Cl)nc3ccccc3c2s1)Cc1ccccc1	?	i	i	-3%	?	21µM*
SMILES	12-LOX inh	KB-3-1 cytotox	KB-V1 MDR tox	PINK1 expr mod	MCF10A rereplic	SW480 rereplic
Cc1cccc(NC(=O)CN2CCC(C(=O)c3ccc4c(c3)OCCO4)CC2)c1	8%	?	12µM*	3%	26%	2%
COc1cccc(CCNC(=O)c2c(O)nc3c(C)cccn3c2=O)c1	-12%	i	?	1%	.	.
Cc1nc(-c2ccccc2)sc1C(=O)Nc1ccc2[nH]c(=O)[nH]c2c1	-53%	.	.	.	.	.
CCOC(=O)C(C)(C)N(Cc1ccc(Cl)cc1)S(=O)(=O)c1ccc(Cl)c([N+](=O)[O-])c1	.	.	.	.	13µM*	?
C=CCn1c(=N)c(C(=O)NCCCOC)cc2c(=O)n3cc(C)ccc3nc21	?	i	?	0%	8.2µM*	?
COc1ccc(-n2nc(C(=O)NCC(=O)Nc3cc(OC)c(OC)c(OC)c3)c3ccccc3c2=O)cc1Cl	-12%	i	i	1%	23µM*	6%
Cn1cccc1CN1CCCCCCNC(=O)[C@@H]2CCC[C@@H]21	81%	.	.	.	.	.
Cc1ccc(C2NC(=O)N(CC(=O)Nc3c(C)cccc3Cl)C3=C2C(=O)OC3)cc1 (stereo unspecified)	2%	.	.	.	.	.
